Measured values from PubChem BioAssay (NCI).
“And” between values parts separate entries of the source, which are not always exact repeats. Equal values may be shown once. This is part of a sample that, as a whole, favours compounds with a hit. Of some 83,000 tested, about 20% had one in any assay.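 Single-concentration screen, 48 h exposure, 96-well plates. Endpoint: percent growth. Below 10 = active.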 The source made the active and inactive calls.

Assays:
Assay in all cases: NCI-60 one-dose screen, 48 h (100 = growth as untreated, 0 = no growth, -100 = all killed)
Conditions in all cases: 10 µM unless noted
NCI-H23 lung = tested on: NCI-H23 lung
NCI-H226 lung = tested on: NCI-H226 lung
NCI-H322M lung = tested on: NCI-H322M lung
HOP-62 NSCLC = tested on: HOP-62 NSCLC
NCI-H460 lung = tested on: NCI-H460 lung
HOP-92 NSCLC = tested on: HOP-92 NSCLC
NCI-H522 lung = tested on: NCI-H522 lung
A549/ATCC NSCLC = tested on: A549/ATCC NSCLC
786-0 renal = tested on: 786-0 renal
COLO 205 colon = tested on: COLO 205 colon
DU-145 prostate = tested on: DU-145 prostate
K-562 leukemia = tested on: K-562 leukemia
MALME-3M melanoma = tested on: MALME-3M melanoma
MDA-MB-231 breast = tested on: MDA-MB-231 breast
RXF 393 renal = tested on: RXF 393 renal
SF-268 CNS = tested on: SF-268 CNS
SF-295 CNS = tested on: SF-295 CNS
SF-539 CNS = tested on: SF-539 CNS
UACC-257 melanoma = tested on: UACC-257 melanoma
M14 melanoma = tested on: M14 melanoma

SMILES | growth (NCI-H23 lung) | growth (NCI-H226 lung) | growth (NCI-H322M lung) | growth (HOP-62 NSCLC) | growth (NCI-H460 lung) | growth (HOP-92 NSCLC) | growth (NCI-H522 lung) | growth (A549/ATCC NSCLC) | growth (786-0 renal) | growth (COLO 205 colon) | growth (DU-145 prostate) | growth (K-562 leukemia) | growth (MALME-3M melanoma) | growth (MDA-MB-231 breast) | growth (RXF 393 renal) | growth (SF-268 CNS) | growth (SF-295 CNS) | growth (SF-539 CNS) | growth (UACC-257 melanoma) | growth (M14 melanoma)
O=[N+]([O-])c1ccc(NC2CCCCC2)nc1 | 93.2% (inactive) and 96.9% (inactive) | 113% (inactive) and 92.4% (inactive) | 117% (inactive) and 105% (inactive) | 94.8% (inactive) and 101% (inactive) | 108% (inactive) and 105% (inactive) | 114% (inactive) and 81.8% (inactive) | 95.1% (inactive) and 92.1% (inactive) | 101% (inactive) and 98.5% (inactive) | 103% (inactive) | 108% (inactive) and 102% (inactive) | 96.7% (inactive) and 119% (inactive) | 108% (inactive) and 104% (inactive) | 118% (inactive) | 95.4% (inactive) and 114% (inactive) | 126% (inactive) and 103% (inactive) | 110% (inactive) and 112% (inactive) | 103% (inactive) and 102% (inactive) | 99.6% (inactive) and 110% (inactive) | 107% (inactive) and 106% (inactive) | 105% (inactive) and 109% (inactive)
Cc1c(Cl)c(C)c(Cc2c(C)c(Cl)c(C)c(Cl)c2O)c(O)c1Cl | -13% (active) | 15.7% (inactive) | 16.1% (inactive) | 15.8% (inactive) | 5.16% (active) | -20% (active) | 7.1% (active) | 14.4% (inactive) | 49% (inactive) | 79.4% (inactive) | 30.2% (inactive) | 20.1% (inactive) | -3.69% (active) | 2.41% (active) | 4.04% (active) | 19.6% (inactive) | 0.164% (active) | 15.7% (inactive) | -0.631% (active) | 22.6% (inactive)
COc1ccc2oc3c(ccc[n+]3C)c(=O)c2c1 | 105% (inactive) | 98.3% (inactive) | 105% (inactive) | 80.5% (inactive) | 108% (inactive) | 94.7% (inactive) | 82.7% (inactive) | 84% (inactive) | 105% (inactive) | 98.6% (inactive) | 113% (inactive) | 99% (inactive) | 102% (inactive) | 110% (inactive) | 108% (inactive) | 101% (inactive) | 99.5% (inactive) | 98.2% (inactive) | 87.3% (inactive) | 102% (inactive)
O=C(O)c1ccc2c3ccc(C(=O)O)c4c(C(=O)O)ccc(c5ccc(C(=O)O)c1c25)c43 | 87.8% (inactive) | 92.2% (inactive) | 100% (inactive) | 92.4% (inactive) | 96.5% (inactive) | 112% (inactive) | 95.3% (inactive) | 92.1% (inactive) | 107% (inactive) | 104% (inactive) | 112% (inactive) | 113% (inactive) | 86.7% (inactive) | 88.2% (inactive) | 100% (inactive) | 105% (inactive) | 84.5% (inactive) | 94.2% (inactive) | -14.6% (active) | 107% (inactive)
Clc1ccc(/C=C/c2ccc3ccccc3n2)cc1 | 37.6% (inactive) and 89.5% (inactive) and 71.2% (inactive) | 84.1% (inactive) and 81.1% (inactive) and 92.6% (inactive) | 38.8% (inactive) and 90.3% (inactive) and 86.1% (inactive) | 45.2% (inactive) and 95.4% (inactive) and 93.5% (inactive) | 8.45% (active) and 86% (inactive) and 81.1% (inactive) | 42.9% (inactive) and 67% (inactive) and 85.3% (inactive) | -38.8% (active) and 79.1% (inactive) and 76.8% (inactive) | 25.9% (inactive) and 92.3% (inactive) and 96.6% (inactive) | 55.3% (inactive) and 97.8% (inactive) and 100% (inactive) | -6.62% (active) and 112% (inactive) and 100% (inactive) | 1.65% (active) and 108% (inactive) and 103% (inactive) | 17.7% (inactive) and 91.2% (inactive) and 87.3% (inactive) | 62.3% (inactive) and 89.8% (inactive) and 77.1% (inactive) | 31% (inactive) and 80.1% (inactive) and 84% (inactive) | 8.75% (active) and 117% (inactive) | 43.4% (inactive) and 97.7% (inactive) and 96.9% (inactive) | 17.9% (inactive) and 74% (inactive) and 84.7% (inactive) | 1.74% (active) and 102% (inactive) | 44.2% (inactive) and 134% (inactive) and 104% (inactive) | 81% (inactive) and 75.3% (inactive)
